Screens deposited in PubChem BioAssay by National Center for Advancing Translational Sciences (NCATS).
Shown are actives, neighbours in structure and some others; about 0.74% of the full set was active somewhere.
CCT modulator: High-Throughput Screening for Modulators of Cytosolic Chaperonin Activity | purified chaperonin ATPase assay, HTRF ADP detection, 30 min | activity change, % (no concentration beside the values), hits read low | 360,000 compounds, 0.3% hits | AID 651819, 2012; in the data active = activity change below about -30%; also: % is scaled to controls: 0 for no effect and ±100 for the full control effect
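ATPase activity: ADP formed was measured by HTRF Transcreener (665/615 nm ratio) after 30 min at 37 deg C with 10 uM ATP. Compounds screened at one 76 uM concentration against 40 or 20 nM TRiC in Tris pH 7.4/KCl/MgCl2/DTT buffer.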
TSHR antag: Antagonists of the Thyroid Stimulating Hormone Receptor: HTS campaign | 330,000 compounds, 0.2% hits | Thyrotropin receptor (Homo sapiens), P16473 | AID 504810, 2011 | activity change, negative = inhibition, % at 11.5 µM | TSHR-expressing cells, TSH-stimulated cAMP HTRF, 2 h; hits give low values;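 active = activity change below a set negative limit, meaning inhibition stronger than a set level, cut at about -70% in these data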; also: % is scaled to controls: 0 for no effect and ±100 for the full control effect
Target sequence (P16473 whole entry, looked up): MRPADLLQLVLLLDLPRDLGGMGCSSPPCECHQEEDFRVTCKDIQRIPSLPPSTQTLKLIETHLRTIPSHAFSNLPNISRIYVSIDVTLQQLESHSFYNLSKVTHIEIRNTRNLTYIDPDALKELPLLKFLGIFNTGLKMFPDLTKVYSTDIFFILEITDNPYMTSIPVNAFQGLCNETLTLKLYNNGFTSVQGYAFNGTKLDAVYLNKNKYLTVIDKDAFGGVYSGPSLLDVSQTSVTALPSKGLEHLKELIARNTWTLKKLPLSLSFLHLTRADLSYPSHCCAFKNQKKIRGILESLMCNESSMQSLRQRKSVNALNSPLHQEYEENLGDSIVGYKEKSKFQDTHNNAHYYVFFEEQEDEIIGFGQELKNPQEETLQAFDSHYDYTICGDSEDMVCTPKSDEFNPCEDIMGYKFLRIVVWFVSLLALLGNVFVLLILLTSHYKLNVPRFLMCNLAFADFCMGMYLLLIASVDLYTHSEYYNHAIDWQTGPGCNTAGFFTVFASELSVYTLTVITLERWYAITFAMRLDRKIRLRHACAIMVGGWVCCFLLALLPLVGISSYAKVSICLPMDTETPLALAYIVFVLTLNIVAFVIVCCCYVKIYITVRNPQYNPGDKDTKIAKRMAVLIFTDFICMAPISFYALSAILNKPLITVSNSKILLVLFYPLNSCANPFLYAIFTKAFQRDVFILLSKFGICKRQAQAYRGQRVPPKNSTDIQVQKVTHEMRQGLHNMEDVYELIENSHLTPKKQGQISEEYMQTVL
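Cell-based HTRF cAMP assay; TSHR cells + compound, TSH EC80 (4nM final), 2 h, 37 deg C. Lysis with anti-cAMP cryptate and cAMP-d2, 30 min RT, read 665/620 nm.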
Akt phos inh: HTS Assay for Inhibitors of Akt Phophorylation: Primary Screen; Neuro2A IGF-stimulated pAkt S473 HTRF, 20 min; hits give low values; activity change, % for hits at 50 µM; 360,000 compounds, 0.32% hits; AID 651550, 2012; in the data active = activity change below about -80%; also: % is scaled to controls: 0 for no effect and ±100 for the full control effect
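Single-point screen (50 µM final compound) in Neuro2A cells stimulated 20 min with 6 nM IGF at 37 deg C. After lysis, Ser473-phosphorylated Akt read by HTRF (ex 330 nm, em 615/665 nm) as the 665/615 ratio.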
TCR act: Activators of T cell receptors: qHTS campaign; Potency, µM (highest dose often 9.22 µM), for inactives: at the highest dose activation of IL-2 secretion, most hits filed as activators; 330,000 tested, under 10 active; primary human leukocytes, anti-CD3, IL-2 HTRF, 48 h; active = well fitted activation curve with a large enough effect; also: % of control where 0% means no effect
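HTRF read-out of IL-2 secretion: europium cryptate donor excited at 320nm, d2 acceptor emission at 665nm. Cells were primary human leukocytes incubated 48 hr with compounds and a-CD3 beads, supplying TCR signal only.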
* = called active by the depositor; i = inactive; ? = inconclusive; nt = no result given; [ ] = dose if it differs, or a comment.

SMILES	CCT modulator	TSHR antag	Akt phos inh	TCR act
COc1ccc(OC)c(NC(=O)CCN2C(=O)c3cccc([N+](=O)[O-])c3C2=O)c1	-2	27	i	-2%
Cn1cccc([N+](=O)[O-])c1=O	2	nt	i	nt
COC(=O)c1nn(C23CC4CC(CC(C4)C2)C3)c2c1C(=O)N(c1ccc(Br)cc1)C2=O	-3	7	i	5%
Cc1c(OC(C)C(=O)NCC2CCC(C(=O)O)CC2)ccc2c3c(c(=O)oc12)CCCC3 (stereo not given)	-37*	-3	i	-32%
COc1ccc(N2CCN(S(=O)(=O)CCNC(=O)COc3ccc(Cl)cc3)CC2)cc1	-40*	-4	i	6%
CCn1cc(/C=C(\NC(=O)c2ccc(OC)c(OC)c2)C(=O)NCCCN2CCOCC2)c2ccccc21	-81*	-4	nt	1%
S=C(CN1CCCC1=S)N1CCOCC1	-2	nt	i	-2%
Cc1ccc(C(=O)Nc2cccc(O)c2)cc1S(=O)(=O)N1CCCCCC1	-11	-2	i	5%
COc1ccc(N=Nc2nc(-c3ccccc3)c(-c3ccccc3)[nH]2)cc1	-1	-6	i	1%
C=CCNC(=O)/C(=C\c1ccc(OC)cc1)NC(=O)c1ccc([N+](=O)[O-])cc1	-35*	26	i	-7%
Cc1cccc2c1NC(=O)C2(c1ccc(O)cc1)c1ccc(O)cc1	0	-81*	nt	9%
Cc1ccc(C)c(S(=O)(=O)N2CCNCC2)c1	-34*	-1	i	4%
CCOC(=O)Cc1cc(=O)c2cc(C)ccc2[nH]1	-2	-6	i	0%
CCCCCc1ccc(CC(=O)Nn2c(C)nc3ccccc3c2=O)cc1	-1	-36	i	2%
Cc1onc(-c2c(Cl)cccc2Cl)c1NC(=O)N1CCSCC1	-1	1	i	8%
Cc1ccc(/C=N/NC(=O)c2nn(C)cc2Cl)cc1	1	-1	i	1%[46.1 µM]
Cc1cc(C)c(C)c(S(=O)(=O)N2CCN(CC(=O)c3c(N)n(Cc4ccccc4)c(=O)n(C)c3=O)CC2)c1C	0	22	i	-2%[46.1 µM]
Cc1cc(NCc2ccccc2)nc(N2CCOCC2)n1	-4	-2	-113%*	1%
COc1ccc(CCNC(=O)c2cnc(C)cn2)cc1	-1	53	i	-4%
O=C(Nc1ccc(N2CCOCC2)cc1)c1ccncc1	-1	-8	i	-2%[46.1 µM]
CC(=O)Nc1ccc(S(=O)(=O)N2CCN(CC3CC4C=CC3C4)CC2)cc1 (stereo not given)	-43*	8	i	-3%
O=C(NCCC1=CCCCC1)C1CCN(S(=O)(=O)c2cccc3cccnc23)CC1	-1	-4	i	-5%
CCCc1[nH]nc2c1C1(C(=O)N(CC)c3ccccc31)C(C#N)=C(N)O2 (stereo not given)	0	-4	-110%*	nt
Cn1cc(S(=O)(=O)NCc2ccc3c(c2)OCO3)c(C(F)(F)F)n1	-3	-2	i	-5%
Cc1cc2nc(-c3cccc(Br)c3)c(Cc3ccccc3)n2c(C)c1Br	-1	nt	i	nt
SMILES	CCT modulator	TSHR antag	Akt phos inh	TCR act
CN1CC(c2ccccn2)C2(SC(=S)N(Cc3ccccc3)C2=O)C12C(=O)Nc1ccccc12 (stereo not given)	0	-4	-84%*	nt
COc1ccc(Oc2ccc3c(C(F)(F)F)cc(C(F)(F)F)nc3n2)cc1	-2	0	i	1%
CCCCC(CC)C(=O)O (stereo not given)	-1	1	i	-3%
Cc1cccc(C(=O)N(CC(=O)Nc2sc(C)c(C)c2C(N)=O)C2CCCC2)c1	1	-4	i	5%
COC(=O)CSc1nc(C(C)C)nc2ccccc12	1	3	i	-2%
COc1ccc(/C=C(/NC(=O)c2ccc([N+](=O)[O-])cc2)C(=O)NCCCN(C)C)cc1	1	-8	i	10%
CC(=O)Nc1ccc(S[C@@H](CCN2CC[C@H](C(C)(C)C)CCC2=O)c2ccccc2)cc1	-36*	-6	i	5%
Cn1nc(C(F)(F)F)c(C#N)c1N1CCN(c2ccccc2F)CC1	1	nt	-107%*	-13%
CCOC(=O)C1C(=O)NC(N2CCN(Cc3ccccc3)CC2)=NC1c1ccccc1 (stereo not given)	-5	22	-87%*	nt
CCOC(=O)c1c(C2COc3ccccc3O2)csc1NC(=O)c1ccccc1 (stereo not given)	-1	-6	i	0%
CNC(=O)c1ccccc1NC(=O)c1ccc(C)c(S(=O)(=O)N2CCCCC2)c1	1	nt	-112%*	-5%
Cc1cc(C)cc(NS(=O)(=O)c2ccc3oc(=O)ccc3c2)c1	-31*	9	i	0%
Cc1ccccc1Cn1c(C)c(C(=O)NCc2ccc(Cl)c(Cl)c2)sc1=O	-3	nt	i	nt
CC(OC(=O)Cc1coc2ccc3ccccc3c12)C(=O)NC(N)=O (stereo not given)	-1	5	i	-6%
COC(=O)c1cccc(Cn2nc(C)c([N+](=O)[O-])c2C)c1	1	-3	i	-1%
O=C(C1CCCCC1)N1C[C@H](n2cc(C3CC3)nn2)[C@@H](O)C[C@@H]1c1ccccc1	-1	nt	i	nt
Cc1[nH]c2ccc(C(=O)NC3CCC(C)CC3)cc2c1C (stereo not given)	-62*	8	nt	9%
COc1ccc(OC)c(NC(=O)Cn2c(CCC(=O)O)ccc2-c2cccs2)c1	-1	nt	-119%*	-1%
Cc1ccc(C)c(NC(=O)Cn2nnc(-c3ccc(N4CCOCC4)cc3)n2)c1	-79*	-3	i	-9%
O=C1C=C(Nc2cccnc2)c2ccccc2C1=O	-2	nt	i	-4%
NC(=S)c1ccc[n+]([C@@H]2O[C@@H](COP(=O)([O-])OP(=O)(O)OC[C@H]3O[C@@H](n4cnc5c(N)ncnc54)[C@H](OP(=O)(O)O)[C@@H]3O)C(O)C2O)c1 (stereo not given in full)	nt	-12	nt	nt
N#CC(C#N)=C1C=CC=CN1/C(=C\c1ccco1)C(=O)c1ccccc1	3	?	i	2%[46.1 µM]
CN=C(NC#N)SCC(=O)c1ccc(Cl)cc1Cl	-38*	-17	i	nt
Cc1cc(C(=O)Nc2nnc(C(F)(F)F)s2)no1	0	-10	i	-5%
CCOc1ccccc1N1CC(C(=O)Nc2ccc(C(=O)O)cc2)CC1=O (stereo not given)	-3	0	-112%*	-5%
O=C(CSc1ccc(Br)c2cccc(Cl)c12)Nc1ccc(S(=O)(=O)Nc2nccs2)cc1	-37*	-11	i	-43%
CCC(c1nnnn1CCOC)N(Cc1cc2cc(C)c(C)cc2[nH]c1=O)CC1CCCO1 (stereo not given)	2	-2	-117%*	3%
O=C(Nc1ccc(Cl)cc1)c1cc2c(cc1O)[nH]c1ccccc12	-4	-110*	i	8%
